The record followed here is PubChem BioAssay (NCATS).

Each structure is given as a SMILES string. Inconclusive results are not listed. Active and inactive are the calls of the source. The call rests on the fitted dose curve; in most records, active means well fitted curve in the direction sought with a large enough effect; inconclusive means small, poorly fitted or top-dose-only effect, or another doubt; inactive means no such curve, though single readings can be large; an effect the other way counts as inactive or inconclusive.

Protein phosphatase 1D (Homo sapiens), sequence (O15297 whole entry, looked up): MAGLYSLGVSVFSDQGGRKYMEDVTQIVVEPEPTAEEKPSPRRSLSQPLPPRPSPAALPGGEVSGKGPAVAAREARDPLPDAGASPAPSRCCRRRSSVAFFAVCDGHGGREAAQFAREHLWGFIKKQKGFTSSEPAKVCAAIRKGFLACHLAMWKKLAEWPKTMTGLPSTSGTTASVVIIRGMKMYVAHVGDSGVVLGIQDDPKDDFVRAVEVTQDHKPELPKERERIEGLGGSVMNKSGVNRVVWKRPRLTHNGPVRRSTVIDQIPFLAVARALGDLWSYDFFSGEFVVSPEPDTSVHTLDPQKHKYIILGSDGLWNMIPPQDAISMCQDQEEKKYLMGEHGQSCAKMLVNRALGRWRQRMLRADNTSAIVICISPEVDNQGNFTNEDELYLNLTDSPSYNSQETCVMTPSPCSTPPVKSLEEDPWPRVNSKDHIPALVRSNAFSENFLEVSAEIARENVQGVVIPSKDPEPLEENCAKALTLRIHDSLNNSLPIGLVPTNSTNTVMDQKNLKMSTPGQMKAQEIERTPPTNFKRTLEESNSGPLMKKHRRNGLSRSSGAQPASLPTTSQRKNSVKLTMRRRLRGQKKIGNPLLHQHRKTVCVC

Tested on in the first assay: not listed separately
The assay can be described thus: qHTS to identify inhibitors of the type 1 interferon - major histocompatibility complex class I in skeletal muscle: primary screen against the NCATS Pharmaceutical Collection (AID 1347407).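 Further: luminescence of HiBiT knocked into endogenous HLA-B as interferon-induced MHC class I level; on the % scale 0 is the no-effect control and ±100 the full control effect.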 Conditions: human skeletal muscle cells, IFN-b-induced MHC-I HiBiT luminescence, 24 h; series mostly up to 45.9 µM; activity change, negative = inhibition: at the top concentration. A digest of the protocol: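 A qHTS format is used: 8-point, 1:5 compound series with 46 uM top final concentration, applied alongside 4 ng/ml IFN-beta to HLA-B*08:01-HiBiT knock-in myoblasts. Luminescence is measured after 24 h treatment.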
(In general: Quantitative high-throughput screening tests each substance at several concentrations.)
As to `Oc1cccc2[nH]ccc12`, the “activity change, negative = inhibition” value is -7.36% (inactive). Take `Cc1cnc(NS(=O)(=O)c2ccc(N)cc2)nc1`: the “activity change, negative = inhibition” value is -4.04% (inactive). As for `Nc1ccc2c(c1)CN1C(=O)c3ccccc3C1=N2`, the “activity change, negative = inhibition” value is -7.35% [at 19 µM] (inactive). On to `COC(=O)c1cc(Cl)c(NC(C)=O)cc1OC`, for which the “activity change, negative = inhibition” value is 10.8% (inactive). For `CCOC(=O)C(=O)CCc1ccccc1`, the “activity change, negative = inhibition” value was -18% (inactive). Regarding `CN1C(=O)CC(C)(c2ccccc2)C1=O` (configuration not stated), the “activity change, negative = inhibition” value was -9.34% (inactive).

Turning to `CN(C)CCOC1=Cc2ccccc2Sc2ccc(Cl)cc21`, the “activity change, negative = inhibition” value is -19.1% (inactive). Consider `O=C1CC2(CCCC2)CC(=O)N1`, for which the “activity change, negative = inhibition” value was 3.52% (inactive). Same read-out and setting: under `CCN(CC)C(=O)C1CN2CCc3cc(OC)c(OC)cc3C2CC1OC(C)=O` (configuration not stated) stands 8.2% (inactive). `O=c1[nH]c(=O)n([C@H]2O[C@H](CO)[C@@H](O)[C@@H]2O)cc1/C=C\Br`: the “activity change, negative = inhibition” value was -2.15% (inactive). As to `COC(=O)c1cc(S(N)(=O)=O)ccc1OC`, the “activity change, negative = inhibition” value is -2.39% (inactive). Turning to `COC(=O)c1c(Cl)c(Cl)c(C(=O)OC)c(Cl)c1Cl`, the “activity change, negative = inhibition” value is -11% [at 92.2 µM] (inactive). Regarding `C1=CC2C3C=CC(C3)C2C1` (configuration not stated), the “activity change, negative = inhibition” value is 4.75% [at 92.2 µM] (inactive). As for `CC(CC(C#N)(c1ccccc1)C(C)C)N(C)C` (configuration not stated), the “activity change, negative = inhibition” value is -0.677% (inactive).

For `CC(=O)OCC(=O)Nc1cc(C#N)cc(NC(=O)COC(C)=O)c1Cl`, the “activity change, negative = inhibition” value is -8.55% (inactive).

The next assay addresses Protein phosphatase 1D (Homo sapiens) (UniProt O15297). The assay can be described thus: RapidFire Mass Spectrometry qHTS Assay for Modulators of WT P53-Induced Phosphatase 1 (WIP1) (AID 1347424).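 Further: plate controls were DMSO wells for no effect and GSK830371 inhibitor control at 10 µM for full effect.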 The conditions noted are these: WIP1 dephosphorylation of phosphopeptide, RapidFire MS; series mostly up to 63 µM; activity change, negative = inhibition: at the top concentration. A digest of the protocol:
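RapidFire MS readout of dephosphorylated VEPPL-S-QETFS product, with 1 uM isotope-labelled peptide standard. Reaction: 10 nM WIP1, 2 uM phosphopeptide substrate, 5 min, room temperature, after 1 h compound preincubation; stopped with 0.5% formic acid.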
Take `CC1(C)OC(=O)Nc2ccc(Br)cc21`: the “activity change, negative = inhibition” value is -1.46% (inactive). The same measure, in the same setting: the result for `CC(C)(C)c1ccc(C(=O)CCCCl)cc1` reads 25.2% (inactive); that for `COc1ccc2nc(SCc3ncc(C)c(OC)c3C)[nH]c2c1`, -0.879% (inactive). As for `Cc1cccc(N(C)C(=S)Oc2ccc3c(c2)C2CCC3C2)c1` (configuration not stated), the “activity change, negative = inhibition” value was 5.61% (inactive).

For `CCCCC(O)/C=C(C)/C=C/C=C/C(=O)N1CCCC1=O` (configuration not stated), the “activity change, negative = inhibition” value was 17.7% (inactive). In the case of `O=C(C1CCCCC1)N1CC(=O)N2CCCc3ccccc3C2C1` (configuration not stated), the “activity change, negative = inhibition” value was 4.55% (inactive).

On to `CCO[C@H](Cc1ccc(OCCc2ccc(OS(C)(=O)=O)cc2)cc1)C(=O)O`, for which the “activity change, negative = inhibition” value was -9.86% (inactive). With `CC(NN)c1ccccc1` (configuration not stated), the “activity change, negative = inhibition” value was -1.06% [at 26.6 µM] (inactive).

In the case of `OC(CCCN1CCCCC1)(c1ccccc1)c1ccccc1`, the “activity change, negative = inhibition” value is -19.8% (inactive). `O=C(c1ccccc1)c1ccccc1`: the “activity change, negative = inhibition” value was 8.3% (inactive).

In the case of `CC[C@@H]([C@H](C)O)n1ncn(-c2ccc(N3CCN(c4ccc(OC[C@@H]5CO[C@@](Cn6cncn6)(c6ccc(F)cc6F)C5)cc4)CC3)cc2)c1=O`, the “activity change, negative = inhibition” value is 13.8% (inactive). With `O=C(c1cc(O)c(O)c(O)c1)c1ccc(O)c(O)c1O`, the “activity change, negative = inhibition” value is -14% (inactive). Turning to `COc1cc(C(=O)NC2CCCNC2)cc(OC)c1OC` (configuration not stated), the “activity change, negative = inhibition” value was 14.5% (inactive). Turning to `CNC(=O)c1c(I)c(NC(C)=O)c(I)c(C(=O)O)c1I`, the “activity change, negative = inhibition” value is 0.345% (inactive). For `CC(Oc1c(Cl)cccc1Cl)C1=NCCN1` (configuration not stated), the “activity change, negative = inhibition” value is 1.1% (inactive). Consider `CN(C(=O)C(Cl)Cl)c1ccc(OC(=O)c2ccco2)cc1`, for which the “activity change, negative = inhibition” value was -2.43% (inactive). As to `CCN1CCCC1CN` (configuration not stated), the “activity change, negative = inhibition” value was -6.29% (inactive). Still for that read-out and setting: the result for `CCOC(=O)C(O)c1ccccc1` (configuration not stated) reads 10.8% (inactive). Turning to `CCOC(=O)C(=O)CCCCCCl`, the “activity change, negative = inhibition” value is 7.87% (inactive). Turning to `CCCCCCCCCCCCCCCCCCN(C)C`, the “activity change, negative = inhibition” value is -1.87% (inactive). On the same count and under the same terms, the result for `C#CC(C)(CC)OC(=O)c1ccccc1C(=O)O` (configuration not stated) reads -2.23% (inactive). As to `O=C(O)CNC(=O)CNC(=O)CNC(=O)CSC(=O)c1ccccc1`, the “activity change, negative = inhibition” value was 6.34% (inactive). On the same count and under the same terms, under `Oc1cccc2[nH]ccc12` stands -9.19% (inactive); under `Cc1cnc(NS(=O)(=O)c2ccc(N)cc2)nc1`, 3.73% (inactive). The same measure, in the same setting: the result for `Nc1ccc2c(c1)CN1C(=O)c3ccccc3C1=N2` reads 11.9% [at 26.6 µM] (inactive); that for `COC(=O)c1cc(Cl)c(NC(C)=O)cc1OC`, 10.6% (inactive); that for `CCOC(=O)C(=O)CCc1ccccc1`, -4.36% (inactive). `CN1C(=O)CC(C)(c2ccccc2)C1=O` (configuration not stated): the “activity change, negative = inhibition” value is 42.5% (inactive). As for `CN(C)CCOC1=Cc2ccccc2Sc2ccc(Cl)cc21`, the “activity change, negative = inhibition” value was 21% (inactive).

For `O=C1CC2(CCCC2)CC(=O)N1`, the “activity change, negative = inhibition” value is 16.6% (inactive).

On to `CCN(CC)C(=O)C1CN2CCc3cc(OC)c(OC)cc3C2CC1OC(C)=O` (configuration not stated), for which the “activity change, negative = inhibition” value was -0.374% (inactive).

Consider `O=c1[nH]c(=O)n([C@H]2O[C@H](CO)[C@@H](O)[C@@H]2O)cc1/C=C\Br`, for which the “activity change, negative = inhibition” value is 2.28% (inactive). Turning to `COC(=O)c1cc(S(N)(=O)=O)ccc1OC`, the “activity change, negative = inhibition” value is 2.27% (inactive). Consider `COC(=O)c1c(Cl)c(Cl)c(C(=O)OC)c(Cl)c1Cl`, for which the “activity change, negative = inhibition” value was 1.73% [at 128 µM] (inactive). The same measure, in the same setting: the result for `C1=CC2C3C=CC(C3)C2C1` (configuration not stated) reads -5.86% [at 128 µM] (inactive); that for `CC(CC(C#N)(c1ccccc1)C(C)C)N(C)C` (configuration not stated), 13.9% (inactive).

Regarding `CC(=O)OCC(=O)Nc1cc(C#N)cc(NC(=O)COC(C)=O)c1Cl`, the “activity change, negative = inhibition” value is 3.15% (inactive).
